Test results from article PMC5540273 (PLoS ONE, 2017).
Like-named read-outs stand apart in the source and are kept apart here.

Assays:
RIPK2 = settings: concentration: 1 μM, replicates: in singlicate; n = 1
RIPK4 = settings: concentration: 1 μM, replicates: in singlicate; n = 1
RIPK5 = settings: concentration: 1 μM, replicates: in singlicate; n = 1
ROCK1 = settings: n = 1
ROCK2 = settings: concentration: 1 μM, replicates: in singlicate; n = 1
ROS1 = settings: concentration: 1 μM, replicates: in singlicate; n = 1
[1] = tested on: RPS6KA4(Kin.Dom.1-N-terminal); settings: concentration: 1 μM, replicates: in singlicate; n = 1
[2] = tested on: RPS6KA4(Kin.Dom.2-C-terminal); settings: concentration: 1 μM, replicates: in singlicate; n = 1
[3] = tested on: RPS6KA5(Kin.Dom.1-N-terminal); settings: concentration: 1 μM, replicates: in singlicate; n = 1
[4] = tested on: RPS6KA5(Kin.Dom.2-C-terminal); settings: concentration: 1 μM, replicates: in singlicate; n = 1
[5] = tested on: T1, RSK1(Kin.Dom.1-N-terminal); settings: concentration: 1 μM, replicates: in singlicate; n = 1
T1 construct: gene RPS6KA1

[6] = tested on: T2, RSK1(Kin.Dom.2-C-terminal); settings: concentration: 1 μM, replicates: in singlicate; n = 1
T2 construct: gene RPS6KA1

[7] = tested on: T3, RSK2(Kin.Dom.1-N-terminal); settings: concentration: 1 μM, replicates: in singlicate; n = 1
T3 construct: gene RPS6KA3

[8] = tested on: T4, RSK2(Kin.Dom.2-C-terminal); settings: concentration: 1 μM, replicates: in singlicate; n = 1
T4 construct: gene RPS6KA3

[9] = tested on: T5, RSK3(Kin.Dom.1-N-terminal); settings: concentration: 1 μM, replicates: in singlicate; n = 1
T5 construct: gene RPS6KA2

[10] = tested on: T6, RSK3(Kin.Dom.2-C-terminal); settings: concentration: 1 μM, replicates: in singlicate; n = 1
T6 construct: gene RPS6KA2

[11] = tested on: T7, RSK4(Kin.Dom.1-N-terminal); settings: concentration: 1 μM, replicates: in singlicate; n = 1
T7 construct: gene RPS6KA6

[12] = tested on: T8, RSK4(Kin.Dom.2-C-terminal); settings: concentration: 1 μM, replicates: in singlicate; n = 1
T8 construct: gene RPS6KA6

S6K1 = settings: concentration: 1 μM, replicates: in singlicate; n = 1
SBK1 = settings: concentration: 1 μM, replicates: in singlicate; n = 1
[13] = concentration: 1 μM, replicates: in singlicate
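Further: KINOMEscan kinase panel screen.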

COc1cc2ncn(-c3cc(OCc4ccc(S(C)(=O)=O)cc4)c(C(N)=O)s3)c2cc1OC [GW869979]
%Inh (RIPK2): 0% | %Inh (RIPK4): 35% | %Inh (RIPK5): 3% | %Inh (ROCK1; [13]): 45% | %Inh (ROCK2): 32% | %Inh (ROS1): 0% | %Inh [1]: 0% | %Inh [2]: 38% | %Inh [3]: 0% | %Inh [4]: 14% | %Inh [5]: 1% | %Inh [6]: 0% | %Inh [7]: 26% | %Inh [8]: 0% | %Inh [9]: 0% | %Inh [10]: 7% | %Inh [11]: 27% | %Inh [12]: 6% | %Inh (S6K1): 19% | %Inh (SBK1): 37%

OCCCNc1nccc(-c2c(-c3cccc(C(F)(F)F)c3)nn3cc(C(F)(F)F)ccc23)n1 [GW630813]
%Inh (RIPK2): 14% | %Inh (RIPK4): 0% | %Inh (RIPK5): 0% | %Inh (ROCK1; [13]): 11% | %Inh (ROCK2): 24% | %Inh (ROS1): 0% | %Inh [1]: 0% | %Inh [2]: 0% | %Inh [3]: 0% | %Inh [4]: 16% | %Inh [5]: 0% | %Inh [6]: 32% | %Inh [7]: 0% | %Inh [8]: 5% | %Inh [9]: 0% | %Inh [10]: 0% | %Inh [11]: 0% | %Inh [12]: 89% | %Inh (S6K1): 1% | %Inh (SBK1): 0%

Cl.NS(=O)(=O)c1cccc(Nc2cc(-c3ccc(F)cc3)n[nH]2)c1 [GW824645]
%Inh (RIPK2): 0% | %Inh (RIPK4): 15% | %Inh (RIPK5): 22% | %Inh (ROCK1; [13]): 0% | %Inh (ROCK2): 18% | %Inh (ROS1): 11% | %Inh [1]: 17% | %Inh [2]: 0% | %Inh [3]: 0% | %Inh [4]: 3% | %Inh [5]: 0% | %Inh [6]: 0% | %Inh [7]: 35% | %Inh [8]: 0% | %Inh [9]: 0% | %Inh [10]: 0% | %Inh [11]: 15% | %Inh [12]: 0% | %Inh (S6K1): 0% | %Inh (SBK1): 0%

COc1cccc(C2=C(N(C)c3ccccc3)C(=O)NC2=O)c1 [SB-334865]
%Inh (RIPK2): 17% | %Inh (RIPK4): 19% | %Inh (RIPK5): 0% | %Inh (ROCK1; [13]): 0% | %Inh (ROCK2): 12% | %Inh (ROS1): 0% | %Inh [1]: 8% | %Inh [2]: 0% | %Inh [3]: 20% | %Inh [4]: 0% | %Inh [5]: 0% | %Inh [6]: 0% | %Inh [7]: 0% | %Inh [8]: 5% | %Inh [9]: 11% | %Inh [10]: 5% | %Inh [11]: 0% | %Inh [12]: 19% | %Inh (S6K1): 10% | %Inh (SBK1): 0%

Nc1nc(-c2ccccc2F)c(-c2ccnc3ccccc23)s1 [GW560459]
%Inh (RIPK2): 98% | %Inh (RIPK4): 0% | %Inh (RIPK5): 0% | %Inh (ROCK1; [13]): 14% | %Inh (ROCK2): 24% | %Inh (ROS1): 4% | %Inh [1]: 3% | %Inh [2]: 0% | %Inh [3]: 10% | %Inh [4]: 1% | %Inh [5]: 0% | %Inh [6]: 35% | %Inh [7]: 6% | %Inh [8]: 95.6% | %Inh [9]: 0% | %Inh [10]: 1% | %Inh [11]: 0% | %Inh [12]: 89% | %Inh (S6K1): 0% | %Inh (SBK1): 6%

CN(C)c1cc(-c2ccc3c(N)n[nH]c3c2)nc(N)n1 [GSK2219329]
%Inh (RIPK2): 0% | %Inh (RIPK4): 15% | %Inh (RIPK5): 0% | %Inh (ROCK1; [13]): 0% | %Inh (ROCK2): 0% | %Inh (ROS1): 10% | %Inh [1]: 8% | %Inh [2]: 0% | %Inh [3]: 18% | %Inh [4]: 0% | %Inh [5]: 11% | %Inh [6]: 0% | %Inh [7]: 0% | %Inh [8]: 0% | %Inh [9]: 0% | %Inh [10]: 4% | %Inh [11]: 0% | %Inh [12]: 14% | %Inh (S6K1): 2% | %Inh (SBK1): 7%

CC(C)(C)c1ccc(C(=O)Nc2cn3cc(-c4ccccc4)ccc3n2)cc1
%Inh (RIPK2): 16% | %Inh (RIPK4): 0% | %Inh (RIPK5): 2% | %Inh (ROCK1; [13]): 0% | %Inh (ROCK2): 63% | %Inh (ROS1): 0% | %Inh [1]: 6% | %Inh [2]: 0% | %Inh [3]: 0% | %Inh [4]: 18% | %Inh [5]: 0% | %Inh [6]: 0% | %Inh [7]: 3% | %Inh [8]: 0% | %Inh [9]: 24% | %Inh [10]: 100% | %Inh [11]: 0% | %Inh [12]: 0% | %Inh (S6K1): 0% | %Inh (SBK1): 0%

Nc1nccc2scc(-c3ccc4c(c3)CCN4C(=O)Cc3ccccc3)c12 [GSK2576924]
%Inh (RIPK2): 58% | %Inh (RIPK4): 3% | %Inh (RIPK5): 12% | %Inh (ROCK1; [13]): 0% | %Inh (ROCK2): 38% | %Inh (ROS1): 18% | %Inh [1]: 13% | %Inh [2]: 0% | %Inh [3]: 25% | %Inh [4]: 14% | %Inh [5]: 9% | %Inh [6]: 20% | %Inh [7]: 0% | %Inh [8]: 0% | %Inh [9]: 8% | %Inh [10]: 7% | %Inh [11]: 0% | %Inh [12]: 11% | %Inh (S6K1): 2% | %Inh (SBK1): 2%

CCS(=O)(=O)c1ccc(OC)c(Nc2ncc(-c3ccc(F)cc3)o2)c1.Cl [GW591947]
%Inh (RIPK2): 19% | %Inh (RIPK4): 0% | %Inh (RIPK5): 0% | %Inh (ROCK1; [13]): 20% | %Inh (ROCK2): 16% | %Inh (ROS1): 0% | %Inh [1]: 25% | %Inh [2]: 0% | %Inh [3]: 27% | %Inh [4]: 0% | %Inh [5]: 11% | %Inh [6]: 0% | %Inh [7]: 0% | %Inh [8]: 22% | %Inh [9]: 0% | %Inh [10]: 2% | %Inh [11]: 0% | %Inh [12]: 3% | %Inh (S6K1): 0% | %Inh (SBK1): 0%

COc1cc(Nc2ccnc3ccc(C(F)(F)F)cc23)cc(OC)c1OC [GW577382]
%Inh (RIPK2): 64% | %Inh (RIPK4): 1% | %Inh (RIPK5): 0% | %Inh (ROCK1; [13]): 0% | %Inh (ROCK2): 15% | %Inh (ROS1): 9% | %Inh [1]: 10% | %Inh [2]: 0% | %Inh [3]: 6% | %Inh [4]: 13% | %Inh [5]: 18% | %Inh [6]: 0% | %Inh [7]: 98.3% | %Inh [8]: 32% | %Inh [9]: 4% | %Inh [10]: 20% | %Inh [11]: 0% | %Inh [12]: 21% | %Inh (S6K1): 1% | %Inh (SBK1): 5%

CCn1c(-c2nonc2N)nc2ccccc21 [SB-693162/GW549034]
%Inh (RIPK2): 0% | %Inh (RIPK4): 6% | %Inh (RIPK5): 53% | %Inh (ROCK1; 1 µM): 78% | %Inh (ROCK2): 76% | %Inh (ROS1): 0% | %Inh [1]: 0% | %Inh [2]: 40% | %Inh [3]: 0% | %Inh [4]: 0% | %Inh [5]: 6% | %Inh [6]: 4% | %Inh [7]: 41% | %Inh [8]: 3% | %Inh [9]: 4% | %Inh [10]: 19% | %Inh [11]: 48% | %Inh [12]: 15% | %Inh (S6K1): 43% | %Inh (SBK1): 22%
